Results taken from PubChem BioAssay (Tox21).
Inconclusive results are not listed. Entries that show only a call come without a potency. The source made the active and inactive calls. Calls follow the shape of the full dose curve.

Molecular target: Acetylcholinesterase (Homo sapiens) (UniProt P22303)
Assay: Acetylcholinesterase (AChE) small molecule antagonists: colormetric cell-based qHTS assay (AID 1347395); also: nearly all actives have a fitted effect of over 30% in size
Conditions: SH-SY5Y cells AChE activity, colorimetric (Ellman); series mostly up to 115 µM
In short: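 SH-SY5Y cells attached overnight, exposed to compound 30 min at 37 C, then given DTNB/acetylthiocholine; after 90 min at 37 C, colorimetric thiocholine read gives cellular AChE activity.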

Sequence of Acetylcholinesterase (Homo sapiens) (P22303 whole entry, looked up): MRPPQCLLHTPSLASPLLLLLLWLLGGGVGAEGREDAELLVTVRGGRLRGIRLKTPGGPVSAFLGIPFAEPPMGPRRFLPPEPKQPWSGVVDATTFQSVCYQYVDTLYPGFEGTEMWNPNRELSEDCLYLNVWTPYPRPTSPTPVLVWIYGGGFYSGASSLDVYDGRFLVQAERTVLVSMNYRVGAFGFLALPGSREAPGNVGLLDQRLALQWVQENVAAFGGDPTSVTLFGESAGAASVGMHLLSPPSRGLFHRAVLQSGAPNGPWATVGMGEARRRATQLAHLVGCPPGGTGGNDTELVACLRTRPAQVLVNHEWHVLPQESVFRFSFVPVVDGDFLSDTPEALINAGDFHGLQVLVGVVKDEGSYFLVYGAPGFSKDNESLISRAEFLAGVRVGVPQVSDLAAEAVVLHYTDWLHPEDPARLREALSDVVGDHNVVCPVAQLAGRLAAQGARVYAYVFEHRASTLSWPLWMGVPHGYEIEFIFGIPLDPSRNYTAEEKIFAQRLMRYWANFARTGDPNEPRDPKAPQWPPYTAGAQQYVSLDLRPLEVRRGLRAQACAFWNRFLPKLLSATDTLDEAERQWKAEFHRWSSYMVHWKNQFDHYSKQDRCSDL

Q: With O=C(OCCOCCOC(=O)c1ccccc1)c1ccccc1 as the compound, how does the Potency read?
A: inactive

Q: For O=S(=O)(O)c1ccc2nc(-c3ccccc3)[nH]c2c1, which Potency is on record?
A: inactive

Q: With O=C1OC2(c3cc(Br)c(O)c(Br)c3Oc3c2cc(Br)c(O)c3Br)c2c(Cl)c(Cl)c(Cl)c(Cl)c21 as the compound, how does the Potency read?
A: inactive

Q: Cc1ccc([N+](=O)[O-])c(N)c1 was tested. Which Potency did it give?
A: inactive

Q: How did the Potency turn out when CC(C)Nc1ccccc1 was run?
A: inactive

Q: CN(C)c1ccc(C(c2ccccc2)c2ccc(N(C)C)cc2)cc1 was tested. Which Potency did it give?
A: inactive

Q: How did the Potency turn out when CCC(=O)O was run?
A: inactive

Q: With COc1ccc(-n2nc(CCC(=O)N(C)O)cc2-c2ccc(Cl)cc2)cc1 as the compound, how does the Potency read?
A: inactive

Q: Which Potency does the source give for CC1=CC(O)CC(C)(C)C1 (stereo not given) here?
A: inactive

Q: For Nc1nc(F)nc2c1ncn2[C@@H]1O[C@H](CO)[C@@H](O)[C@@H]1O, which Potency is on record?
A: inactive

Q: Cc1ccc(S(=O)(=O)NCl)cc1 was tested. Which Potency did it give?
A: inactive

Q: Which Potency does the source give for c1cc[nH]c1 here?
A: inactive

Q: For CCN(CC)C(=O)c1ccc(O)c(OC)c1, which Potency is on record?
A: inactive

Q: CC(C)C(=O)OC(=O)C(C)C was tested. Which Potency did it give?
A: inactive

Q: Which outcome does the source give for CCOC(=O)c1ccc(OC(=O)CCCCCN=C(N)N)cc1 here?
A: inactive

Q: NS(=O)(=O)c1ccc(C(=O)O)cc1 was tested. Which Potency did it give?
A: inactive

Q: How did the Potency turn out when COc1ccc2c(c1)c(CC(=O)OC/C=C(\C)CC/C=C(\C)CCC=C(C)C)c(C)n2C(=O)c1ccc(Cl)cc1 was run?
A: inactive

Q: Which Potency does the source give for c1cc(C(c2ccc(OCC3CO3)cc2)c2ccc(OCC3CO3)cc2)ccc1OCC1CO1 (stereo not given) here?
A: inactive

Q: Which Potency does the source give for CC1(C)OC(=O)NC1=O here?
A: inactive

Q: Which Potency does the source give for CC1(C)[C@@H]2CC[C@]3(C2)[C@@H]1C(=O)CCC3(C)C here?
A: inactive

Q: For CCC(=O)c1ccc(O)cc1, which Potency is on record?
A: inactive

Q: For COC(=O)Nc1nc2ccc(C(=O)c3cccs3)cc2[nH]1, which Potency is on record?
A: inactive

Q: O=C(O)c1cc(C(=O)O)cc([N+](=O)[O-])c1 was tested. Which Potency did it give?
A: inactive

Q: With O=C(c1ccc(O)cc1)c1ccc(O)c(O)c1O as the compound, how does the Potency read?
A: inactive

Q: Which Potency does the source give for c1ccc2nccnc2c1 here?
A: inactive

Q: For OC[C@H]1O[C@@H](OCCc2ccc(O)cc2)[C@H](O)[C@@H](O)[C@@H]1O, which Potency is on record?
A: inactive

Q: With Cc1cn([C@H]2C[C@H](N=[N+]=[N-])[C@@H](CO)O2)c(=O)[nH]c1=O as the compound, how does the Potency read?
A: inactive

Q: Which Potency does the source give for CCCCCCCCCCCCCCCCCC#N here?
A: inactive

Q: Which Potency does the source give for O=C1CCCCCN1SSN1CCCCCC1=O here?
A: inactive

Q: With CC(C)C(=O)OC/C=C/c1ccccc1 as the compound, how does the Potency read?
A: inactive

Q: How did the Potency turn out when CCCC(C)CC (stereo not given) was run?
A: inactive

Q: CC(C)(O)c1coc(S(=O)(=O)NC(=O)Nc2c3c(cc4c2CCC4)CCC3)c1 was tested. Which Potency did it give?
A: inactive

Q: With CC(O)(P(=O)(O)O)P(=O)(O)O as the compound, how does the Potency read?
A: inactive

Q: For CCc1cc2cc(OC)c(OC)cc2c(Cc2ccccc2)n1, which Potency is on record?
A: inactive

Q: N[C@@H](Cc1cc(I)c(Oc2ccc(O)c(I)c2)c(I)c1)C(=O)O was tested. Which Potency did it give?
A: inactive

Q: CN1CCN(c2c(F)cc3c(=O)c(C(=O)O)cn4c3c2SCC4)CC1 was tested. Which Potency did it give?
A: inactive

Q: Which Potency does the source give for Fc1ccccc1[C@@H](F)COC1CCC(Nc2ncnc3[nH]ncc23)CC1 (stereo not given in full) here?
A: inactive

Q: OC1OC[C@@H](O)[C@H](O)[C@H]1O (stereo not given in full) was tested. Which Potency did it give?
A: inactive

Q: COc1ccc(C(=O)/C(Br)=C\C(=O)O)cc1 was tested. Which Potency did it give?
A: inactive

Q: For C[n+]1ccn(CCO)c1, which Potency is on record?
A: inactive

Molecular target: Acetylcholinesterase (Homo sapiens) (UniProt P22303)
Assay: Acetylcholinesterase (AChE) small molecule antagonists: enzyme-based qHTS assay (AID 1347397); also: nearly all actives have a fitted effect of over 55% in size
Conditions: Potency: AChE enzyme activity inhibition; outcome: AChE enzyme activity inhibition; series mostly up to 115 µM
In short: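 Recombinant human AChE, dispensed at 50 mU/mL, was preincubated with Tox21 10K compounds or DMSO vehicle for 30 min at room temperature. DTNB plus acetylthiocholine was then added, and thiocholine was measured colorimetrically after a further 10 min.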

Q: With O=C(OCCOCCOC(=O)c1ccccc1)c1ccccc1 as the compound, how does the Potency read?
A: inactive

Q: Which Potency does the source give for O=S(=O)(O)c1ccc2nc(-c3ccccc3)[nH]c2c1 here?
A: inactive

Q: O=C1OC2(c3cc(Br)c(O)c(Br)c3Oc3c2cc(Br)c(O)c3Br)c2c(Cl)c(Cl)c(Cl)c(Cl)c21 was tested. Which Potency did it give?
A: inactive

Q: For Cc1ccc([N+](=O)[O-])c(N)c1, which Potency is on record?
A: inactive

Q: How did the Potency turn out when CC(C)Nc1ccccc1 was run?
A: inactive

Q: With CN(C)c1ccc(C(c2ccccc2)c2ccc(N(C)C)cc2)cc1 as the compound, how does the Potency read?
A: inactive

Q: How did the Potency turn out when CCC(=O)O was run?
A: inactive

Q: How did the Potency turn out when COc1ccc(-n2nc(CCC(=O)N(C)O)cc2-c2ccc(Cl)cc2)cc1 was run?
A: inactive

Q: Which Potency does the source give for CC1=CC(O)CC(C)(C)C1 (stereo not given) here?
A: inactive

Q: Which Potency does the source give for Nc1nc(F)nc2c1ncn2[C@@H]1O[C@H](CO)[C@@H](O)[C@@H]1O here?
A: inactive

Q: Cc1ccc(S(=O)(=O)NCl)cc1 was tested. Which Potency did it give?
A: inactive

Q: With c1cc[nH]c1 as the compound, how does the Potency read?
A: inactive

Q: For CCN(CC)C(=O)c1ccc(O)c(OC)c1, which Potency is on record?
A: inactive

Q: CC(C)C(=O)OC(=O)C(C)C was tested. Which Potency did it give?
A: inactive

Q: Which outcome does the source give for CCOC(=O)c1ccc(OC(=O)CCCCCN=C(N)N)cc1 here?
A: inactive

Q: How did the Potency turn out when NS(=O)(=O)c1ccc(C(=O)O)cc1 was run?
A: inactive

Q: For COc1ccc2c(c1)c(CC(=O)OC/C=C(\C)CC/C=C(\C)CCC=C(C)C)c(C)n2C(=O)c1ccc(Cl)cc1, which Potency is on record?
A: inactive

Q: Which Potency does the source give for c1cc(C(c2ccc(OCC3CO3)cc2)c2ccc(OCC3CO3)cc2)ccc1OCC1CO1 (stereo not given) here?
A: inactive

Q: CC1(C)OC(=O)NC1=O was tested. Which Potency did it give?
A: inactive

Q: For CC1(C)[C@@H]2CC[C@]3(C2)[C@@H]1C(=O)CCC3(C)C, which Potency is on record?
A: inactive

Q: How did the Potency turn out when CCC(=O)c1ccc(O)cc1 was run?
A: inactive

Q: How did the Potency turn out when COC(=O)Nc1nc2ccc(C(=O)c3cccs3)cc2[nH]1 was run?
A: inactive

Q: With O=C(O)c1cc(C(=O)O)cc([N+](=O)[O-])c1 as the compound, how does the Potency read?
A: inactive

Q: How did the Potency turn out when O=C(c1ccc(O)cc1)c1ccc(O)c(O)c1O was run?
A: inactive

Q: With c1ccc2nccnc2c1 as the compound, how does the Potency read?
A: inactive

Q: OC[C@H]1O[C@@H](OCCc2ccc(O)cc2)[C@H](O)[C@@H](O)[C@@H]1O was tested. Which Potency did it give?
A: inactive

Q: With Cc1cn([C@H]2C[C@H](N=[N+]=[N-])[C@@H](CO)O2)c(=O)[nH]c1=O as the compound, how does the Potency read?
A: inactive

Q: For CCCCCCCCCCCCCCCCCC#N, which Potency is on record?
A: inactive

Q: O=C1CCCCCN1SSN1CCCCCC1=O was tested. Which Potency did it give?
A: inactive

Q: How did the Potency turn out when CC(C)C(=O)OC/C=C/c1ccccc1 was run?
A: inactive

Q: With CCCC(C)CC (stereo not given) as the compound, how does the Potency read?
A: inactive

Q: Which Potency does the source give for CC(C)(O)c1coc(S(=O)(=O)NC(=O)Nc2c3c(cc4c2CCC4)CCC3)c1 here?
A: inactive

Q: For CC(O)(P(=O)(O)O)P(=O)(O)O, which Potency is on record?
A: inactive

Q: With CCc1cc2cc(OC)c(OC)cc2c(Cc2ccccc2)n1 as the compound, how does the Potency read?
A: inactive

Q: Which Potency does the source give for N[C@@H](Cc1cc(I)c(Oc2ccc(O)c(I)c2)c(I)c1)C(=O)O here?
A: inactive

Q: With CN1CCN(c2c(F)cc3c(=O)c(C(=O)O)cn4c3c2SCC4)CC1 as the compound, how does the Potency read?
A: inactive

Q: How did the Potency turn out when Fc1ccccc1[C@@H](F)COC1CCC(Nc2ncnc3[nH]ncc23)CC1 (stereo not given in full) was run?
A: inactive

Q: Which Potency does the source give for OC1OC[C@@H](O)[C@H](O)[C@H]1O (stereo not given in full) here?
A: inactive

Q: Which Potency does the source give for COc1ccc(C(=O)/C(Br)=C\C(=O)O)cc1 here?
A: inactive

Q: For C[n+]1ccn(CCO)c1, which Potency is on record?
A: inactive
